esBAF inh: SWI/SNF esBAF complex inhibition. reporter increase, % at 12.5 µM. AID 602393. 350,000 compounds, 2% hits. mouse ES cells, Bmi1-luciferase knock-in reporter, 24 h; 100% = twice the neutral-well signal; in the data active means activation above about 40%; inconclusive means no clear call, values can overlap the other calls;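 further: 0% = median of the plate's neutral control wells and 100% = double that signal; a rise in the Bmi1 reporter signal indicates esBAF inhibition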
DAX1 inh: DAX1 (NR0B1) inhibition, primary screen | HEK293T StAR-luciferase reporter, SF-1/DAX-1 repression relief | inhibition, % at 6.8 µM | 370,000 compounds, 1.1% hits;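 active means inhibition above the mean over all tested compounds plus 3 SD, cut at about 3.6% in these data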;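 further: 0% = DAX-1 cells with DMSO and 100% = cells lacking DAX-1 with DMSO; higher inhibition means more luminescence from relief of DAX-1 repression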
Wnt bcat act: Wnt/beta-catenin pathway activation; Wnt/beta-catenin reporter cell assay, activator, plate reader; activation, % at 9.35 µM; 300,000 compounds, 1.2% hits; AID 743398; in the data active means activation above about 30%, passing the limit was not always enough; inconclusive means no clear call, values can overlap the other calls;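 further: 0% = neutral control wells and 100% = positive control wells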
hcDAF-12 act: activates DAF-12 receptor from parasite H. contortus; activation, % at 6.8 µM; HEK293 hcDAF-12 lit1-tk-luc reporter, luminescence; 0% DMSO, 100% Δ7-dafachronic acid; 370,000 compounds, 1.4% hits;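 active means activation above the mean of all tested compounds plus 3 SD, cut at about 5.5% in these data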;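 further: 100% = response to 3 µM Δ7-dafachronic acid high control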
ssDAF12 agonist: activates DAF-12 receptor from parasite S. stercoralis. 370,000 compounds, 1% hits. HEK293 ssDAF-12/GRIP1 lit1-tk-luc reporter, luminescence; % of 3 µM dafachronic acid response. AID 652126. activation, % at 6.8 µM;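 active means activation above the mean over all tested compounds plus 3 SD, cut at about 0.9% in these data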;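 further: 0% = DMSO-only wells and 100% = 3 µM delta7-dafachronic acid wells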
hgDAF-12 ag: activates the H. glycines DAF-12 receptor ligand-binding domain. 370,000 compounds, 1.8% hits. AID 687014. activation, % at 6.8 µM. HEK293 GAL4-hgDAF12 UAS-luciferase reporter, agonist luminescence; normalized to butyrate control;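 active means activation above a cutoff set at the mean of all screened compounds plus 3 SD, cut at about 10% in these data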;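 further: 0% = DMSO wells and 100% = sodium butyrate wells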
* hit, by the source's call; u = inconclusive; x = no result given. An excerpt weighted towards active compounds, which were near 4.2% of everything screened.

SMILES	esBAF inh	DAX1 inh	Wnt bcat act	hcDAF-12 act	ssDAF12 agonist	hgDAF-12 ag
COC(=O)c1ccccc1NC(=S)NC(=O)C1CC1	3.2	0.2	-0.2	1.6	-1.3	-0.7
COc1ccc(C(=O)C(=NN)c2ccccc2)cc1	45.1*	2.6	-1.9	0.5	0.2	12.3*
C[C@H]1CN([C@@H](C)CO)C(=O)c2cc(-c3ccc(F)cc3)cnc2O[C@H]1CN(C)Cc1cncnc1	-8.3	x	x	x	x	x
O=C(/C=C/c1ccc(O)cc1)c1ccc(O)cc1O	70.0*	0.5	24.6	0.2	-0.2	7.5
CCCC[n+]1c(-c2ccc(Cl)cc2Cl)csc1Nc1ccccc1	5.6	0.8	x	-1.4	-0.6	1.5
CSc1nc(-c2ccc(Cl)cc2)nn1S(=O)(=O)c1ccc(Cl)cc1	46.6*	1.5	-2.3	0.1	-0.2	5.5
CN1c2ccc(-c3ccccc3)cc2[C@H]2[C@H](CCN2C(=O)Cc2ccccc2)[C@@H]1CO	2.0	x	x	x	x	x
CO[C@H]1CN(C)C(=O)c2ccc(NC(=O)Nc3ccccc3)cc2OC[C@@H](C)NC[C@H]1C	6.6	x	x	x	x	x
CC(C)C(=O)Nc1ccc(C(=O)c2ccccc2)cc1	66.7*	0.7	29.0	0.9	-0.7	5.9
O=C(COc1ccc(Br)cc1Cl)NC(=O)NC1CCCC1	51.5*	2.0	38.5*	1.7	0.1	10.2
Cc1ccc(NC(=O)CCCc2ccccc2)nc1	u	3.8*	-0.1	2.0	-1.1	7.7
C=CCn1c(=O)c(C(=O)Nc2ccc(C)cc2)c(O)c2ccccc21	67.3*	0.4	6.2	2.0	1.0*	4.1
O=C1c2ccccc2C(c2nnnn2-c2ccc3c(c2)OCCO3)N1CCc1ccccc1F (stereo not given)	x	4.4*	3.9	-1.1	-0.7	-0.8
Clc1ccc(OCc2nc(-c3ccncc3)no2)c(Cl)c1	7.4	3.2	x	6.1*	0.6	11.8*
Cc1ccc(-c2cnn(-c3cccc([N+](=O)[O-])c3)c2N)cc1	83.2*	-0.2	x	-0.8	-1.5	11.4*
O=C(O)c1ccccc1C(=O)Nc1ccc(Oc2cccc(C(F)(F)F)c2)nc1	x	0.3	8.2	6.2*	-0.5	-1.6
O=C(Nc1ccc(S(=O)(=O)N2CCCC2)cc1)c1cccc(OC(F)F)c1	1.0	-2.8	-1.0	-3.0	-0.6	-4.5
C[C@H](CO)N1C[C@H](C)[C@@H](CN(C)S(=O)(=O)c2ccc(Cl)cc2)Oc2ccc(NS(=O)(=O)c3ccc(Cl)cc3)cc2CC1=O	8.7	x	x	x	x	x
Cn1cc(Br)c(C(=O)Nc2sc3c(c2C(N)=O)CCCC3)n1	67.2*	0.3	8.8	-1.1	-1.1	6.2
CSc1nc(-c2ccc(Cl)cc2)nc(N)c1C#N	-7.3	0.3	-0.4	4.3	0.2	0.0
COc1cccc2sc(Nc3nc(-c4ccccn4)cs3)nc12	u	x	-4.0	x	x	x
CNC(=S)Nc1cccc(C(=O)O)c1	6.9	0.3	2.2	2.9	1.4*	0.7
O=C(NOCc1ccccc1)OCc1ccccc1	62.8*	3.0	13.1	1.0	-0.1	8.7
Clc1ccc(-c2nnc(-c3ccccc3)nc2-c2c[nH]c3ccccc23)cc1	x	0.0	-11.8	4.3	1.6*	6.0
CN1CCN(NC(=O)c2cc(-c3cccc(Cl)c3)nc3ccccc23)CC1	x	1.7	-1.6	-0.2	-2.0	0.4
SMILES	esBAF inh	DAX1 inh	Wnt bcat act	hcDAF-12 act	ssDAF12 agonist	hgDAF-12 ag
CCCCCCCCCCCCNC[C@@H]1CSCCS(=O)(=O)N1	x	-1.6	-4.4	2.3	0.1	0.2
CC(C)(C)c1ccc(S(=O)(=O)NNC(=O)c2cc3ccccc3[nH]2)cc1	24.6	1.1	10.9	6.5*	0.2	7.6
O=C(NCC[C@@H]1CC[C@H](NS(=O)(=O)c2ccccc2F)[C@@H](CO)O1)c1ccc(F)cc1	3.5	x	x	x	x	x
CCOc1ccccc1C(O)C1=CC(=O)c2ccccc2C1=O (stereo not given)	-6.9	1.0	-3.2	6.2*	-0.6	-1.6
COc1ccccc1OCC(=O)Nc1sc2c(c1C(N)=O)CCC2	76.8*	1.2	-2.0	3.1	-2.5	8.0
CCCC(=O)Nc1ccc(-c2cnc(-c3ccc(NC(=O)CCC)cc3)nc2)cc1	-0.2	-0.1	-3.5	0.3	-0.5	3.7
O=C(N/N=C/c1ccc(OC2CSC2)cc1)c1ccccc1	66.7*	4.2*	x	1.9	-0.2	4.7
CC(=O)c1cccc(NC(=O)c2sc3nc4n(c(=O)c3c2C)CCCC4)c1	49.0*	0.8	3.9	0.8	-1.1	2.4
Nc1c(-c2ccc(Cl)cc2)cnn1-c1ccccc1	30.9	1.6	u	2.7	0.6	10.3
O=C(CN1CCOCC1)N[C@H]1CC[C@H](CCNS(=O)(=O)c2ccccc2F)O[C@H]1CO	3.4	x	x	x	x	x
O=C(CSc1nnc(-c2cccnc2)o1)c1cc2ccccc2oc1=O	-0.3	1.0	0.6	3.4	-0.7	12.3*
O=C(CSc1ccccc1)NCCc1ccccc1	52.2*	0.5	6.3	0.5	-1.5	6.5
CC(C)(C)N(Cc1cc2ccccc2[nH]c1=O)C(=O)c1cccc([N+](=O)[O-])c1	x	-0.6	0.3	0.8	-0.4	7.0
CC(C)NC(=O)Nc1cccc2c1O[C@H](CN(C)C(=O)Nc1cccc3ccccc13)[C@@H](C)CN([C@@H](C)CO)C2=O	-1.0	x	x	x	x	x
CCn1c(=O)c(C(=O)NCc2ccc(Cl)cc2)c(O)c2ccccc21	11.8	-0.6	43.1*	-0.1	-1.1	-0.7
COc1ccc(C2c3ccc4ccccc4c3Oc3ncn(CCCO)c(=N)c32)cc1 (stereo not given)	7.3	0.0	2.9	-1.7	-1.7	-3.2
CC(C)(C)C(=O)Nc1ccc(-c2csnn2)cc1	u	1.1	29.8	2.9	-1.0	6.3
Cn1nc(-c2ccc(Cl)cc2)cc1NC(=O)CC(C)(C)CC(=O)O	x	-0.5	40.8*	1.1	-0.5	-4.0
O=C(COc1ccc2ccccc2c1)N1CCN(c2ccccc2)CC1	-4.8	1.2	-1.0	-0.3	-1.4	1.2
O=C(Nc1cccc(Cl)c1)N[C@@H]1CC[C@@H](CCNC(=O)C2CC2)O[C@H]1CO	-2.0	x	x	x	x	x
C[C@H](CO)N1C[C@H](C)[C@H](CN(C)Cc2ccccc2F)Oc2ncc(C#CCN(C)C)cc2C1=O	-1.3	x	x	x	x	x
O=C(NCCC(=O)N1CCN(c2ccccc2F)CC1)c1ccco1	31.8	3.7*	4.9	1.1	-0.7	1.2
O=C(Nc1ccccc1)c1nnn(Cc2ccccc2)c1NC(=O)C(F)(F)F	55.6*	1.0	20.9	0.5	-0.3	5.3
Cc1ccc(NC(=S)NC(=O)C2CC2)c(C)c1	50.0*	4.0*	18.0	3.2	-0.3	6.9
COc1ccc(C(=O)/C=C/Nc2ccc(C)cn2)cc1OC	60.5*	4.0*	x	2.7	-0.2	9.5
COc1ccc(S(=O)(=O)N(C)C[C@@H]2Oc3ccc(NC(=O)C4CCCCC4)cc3C(=O)N([C@H](C)CO)C[C@H]2C)cc1	-6.7	x	x	x	x	x

Source: PubChem BioAssay (several laboratories)
